Measured values: PubChem BioAssay (Tox21)
Values joined by “and” are separate entries in the source; they are usually repeats but may differ in a detail not shown here. Equal entries are not always repeated. Results filed as inconclusive are left out. Where a call stands in place of a potency, no number is given. The source holds several records for some structures; these can differ, active in one and inactive in another. Active and inactive are the calls of the source. Unless noted, calls come from the whole dose curve; as a rule, active = well fitted curve in the direction sought with a large enough effect in the repeat runs; inconclusive = weak or mixed curves; inactive = no such curve, though single readings can be large; an effect the other way counts as inactive or inconclusive.

Tests used:
[1] = qHTS assay to identify small molecule agonists of the estrogen receptor alpha (ER-alpha) signaling pathway in the presence of an antagonist - cell viability counter screen (AID 1259386);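 note: cells exposed to compounds for 22 h at 37 °C before the viability read; nearly all actives have a fitted effect of over 30% in size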; note: potency is the fitted concentration of half-maximal effect
Outline: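 The test measures whether compounds kill ER-alpha reporter cells (VM7Luc4E2) under antagonist co-treatment (ICI-182,780, 10.0nM). Fluorescence from CellTiter-Fluor is read after a 22hr exposure.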

[2] = target: Progesterone receptor (Homo sapiens) (UniProt P06401); assay: qHTS assay to identify small molecule agonists of the progesterone receptor (PR) signaling pathway (AID 1346784; calls by dose curve; note: nearly all actives have a fitted effect of over 30% in size)
Chain of Progesterone receptor (Homo sapiens) (P06401 whole entry, looked up): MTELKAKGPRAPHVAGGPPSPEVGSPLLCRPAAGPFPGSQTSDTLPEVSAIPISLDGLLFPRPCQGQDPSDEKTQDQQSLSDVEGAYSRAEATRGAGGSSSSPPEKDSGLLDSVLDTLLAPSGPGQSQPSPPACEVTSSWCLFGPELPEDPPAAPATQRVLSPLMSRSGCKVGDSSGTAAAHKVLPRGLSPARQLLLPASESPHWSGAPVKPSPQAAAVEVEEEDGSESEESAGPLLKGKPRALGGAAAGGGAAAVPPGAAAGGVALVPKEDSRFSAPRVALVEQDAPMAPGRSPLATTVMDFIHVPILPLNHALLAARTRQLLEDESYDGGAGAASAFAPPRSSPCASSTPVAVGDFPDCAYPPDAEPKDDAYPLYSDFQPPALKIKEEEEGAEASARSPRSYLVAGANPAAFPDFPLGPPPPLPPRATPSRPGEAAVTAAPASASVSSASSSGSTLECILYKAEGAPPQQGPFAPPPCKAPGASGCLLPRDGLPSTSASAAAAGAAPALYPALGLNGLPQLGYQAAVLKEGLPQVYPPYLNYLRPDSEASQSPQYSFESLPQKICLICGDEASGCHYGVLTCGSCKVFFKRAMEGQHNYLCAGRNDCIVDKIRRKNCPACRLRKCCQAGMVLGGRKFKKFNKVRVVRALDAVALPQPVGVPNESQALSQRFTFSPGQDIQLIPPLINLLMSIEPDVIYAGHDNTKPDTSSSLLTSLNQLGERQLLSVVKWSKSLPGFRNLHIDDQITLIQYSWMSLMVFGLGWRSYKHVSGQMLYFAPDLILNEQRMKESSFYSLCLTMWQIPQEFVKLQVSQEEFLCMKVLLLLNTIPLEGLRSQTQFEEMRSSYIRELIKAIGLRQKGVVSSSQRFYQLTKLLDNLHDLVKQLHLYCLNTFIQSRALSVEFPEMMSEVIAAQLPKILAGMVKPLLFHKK
Outline: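 Compounds were tested for PR agonism in HEK 293T cells bearing a beta-lactamase gene under UAS control. Treatment lasted 16 hr at 37C; signal came from fluorescence of a FRET substrate.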

[3] = target: Progesterone receptor (Homo sapiens) (UniProt P06401); assay: qHTS assay to identify small molecule antagonists of the progesterone receptor (PR) signaling pathway (AID 1346795; active = well fitted inhibition curve with a large enough effect in the signal ratio in the repeat runs, not every such curve was filed as active; the % refers to the signal ratio; note: potency is the fitted concentration of half-maximal effect)
Outline: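 In HEK293T cells bearing the PR-UAS-bla reporter, compound effects on promegestone-driven (1 nM) beta-lactamase expression are assessed after 16 hr using a fluorescent FRET substrate incubated 2 hr at room temperature.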

[4] = qHTS assay to identify small molecule antagonists of the progesterone receptor (PR) signaling pathway - cell viability counter screen (AID 1346798); note: nearly all actives have a fitted effect of over 50% in size; note: potency is the fitted concentration of half-maximal effect
Outline: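 Following a 4 hr attachment, PR-UAS-bla HEK293T cells in charcoal-stripped FBS medium were exposed to compounds with R5020 for 16 hr; CellTiter-Glo was added and luminescence read after 30 min at room temperature.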

[5] = qHTS assay to identify small molecule agonists of the progesterone receptor (PR) signaling pathway - cell viability counter screen (AID 1346799; calls by dose curve; note: nearly all actives have a fitted effect of over 45% in size; note: potency is the fitted concentration of half-maximal effect)
Outline: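 Here, 3,000 PR-UAS-bla HEK293T cells per well were treated with compounds for 16 hr after a 6 hr preincubation at 37C and 5% CO2; cell viability is the CellTiter-Glo luminescence signal.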

[6] = qHTS assay to identify small molecule agonists of the TGF-beta/Smad signaling pathway (AID 1346859; active = well fitted activation curve with a large enough effect in the signal ratio in the repeat runs, not every such curve was filed as active; the % refers to the signal ratio; note: series mostly up to about 77 µM)
Outline: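 Each well held 4,000 SBE-bla HEK 293T cells incubated overnight before compound addition; 5 hr later the cleavable FRET substrate went on for 2 hr at room temperature, and fluorescence was read at two emissions.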

[7] = target: Thyrotropin-releasing hormone receptor (Homo sapiens) (UniProt P34981); assay: qHTS assay to identify small molecule antagonists of the thyrotropin-releasing hormone receptor (TRHR) signaling pathway (AID 1346877; active = well fitted inhibition curve with a large enough effect in the repeat runs, not every such curve was filed as active; note: series mostly up to about 51 µM)
Chain of Thyrotropin-releasing hormone receptor (Homo sapiens) (P34981 whole entry, looked up): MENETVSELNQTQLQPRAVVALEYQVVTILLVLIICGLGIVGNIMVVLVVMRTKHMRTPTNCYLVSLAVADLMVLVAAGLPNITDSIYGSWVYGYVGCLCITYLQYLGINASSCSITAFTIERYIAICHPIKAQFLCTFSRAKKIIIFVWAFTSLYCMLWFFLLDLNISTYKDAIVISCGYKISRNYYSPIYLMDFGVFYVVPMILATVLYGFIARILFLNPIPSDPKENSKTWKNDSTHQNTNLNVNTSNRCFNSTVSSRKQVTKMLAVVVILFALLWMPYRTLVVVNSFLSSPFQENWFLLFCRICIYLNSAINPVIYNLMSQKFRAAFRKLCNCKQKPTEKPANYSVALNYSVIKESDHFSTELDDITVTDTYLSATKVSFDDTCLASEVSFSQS
Outline: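 Overnight-plated (18 h, 37 °C) HEK293 cells expressing TRHR were dye-loaded 2 h, treated with compound, then stimulated with TRH at 1 nM final. Fluorescence intensity was captured every second for 3 min.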

[8] = target: Thyrotropin-releasing hormone receptor (Homo sapiens) (UniProt P34981); assay: qHTS assay to identify small molecule agonists of the thyrotropin-releasing hormone receptor (TRHR) signaling pathway (AID 1346891; calls by dose curve; note: series mostly up to about 58 µM)
Outline: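 Screening of agonists relied on calcium signalling in HEK293 cells expressing human TRHR: dye loading 2 h at 37 °C preceded compound addition and a 3-min fluorescence time course.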

[9] = Caspase-3/7 induction in HepG2 cells by small molecules, qHTS assay (AID 1346978); note: nearly all actives have a fitted effect of over 15% in size; note: potency is the fitted concentration of half-maximal effect
Outline: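 Wild-type HepG2 cells, 2,000/well, settled 5 hr at 37 C and 5% CO2, then compound-treated for 17 hr; caspase-3/7 activity read by luminescent Caspase-Glo 3/7 after 30 min at room temperature.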

[10] = Caspase-3/7 induction in CHO-K1 cells by small molecules, qHTS cell viability counter screen (AID 1346979); note: nearly all actives have a fitted effect of over 35% in size; note: potency is the fitted concentration of half-maximal effect
Outline: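 CellTiter-Fluor viability check, qHTS format: wild-type CHO-K1, 16hr compound treatment, 1hr reagent incubation, fluorescence read.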

[11] = Caspase-3/7 induction in CHO-K1 cells by small molecules, qHTS assay (AID 1346980); note: nearly all actives have a fitted effect of over 15% in size; note: potency is the fitted concentration of half-maximal effect
Outline: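 Wild-type CHO-K1 cells exposed to compounds for 17hr at 37 C, 5% CO2. Caspase-3/7 activity then measured by Caspase-Glo 3/7 luminescence after 30min at room temperature.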

[12] = Caspase-3/7 induction in HepG2 cells by small molecules, qHTS cell viability counter screen (AID 1346981); note: nearly all actives have a fitted effect of over 30% in size; note: potency is the fitted concentration of half-maximal effect
Outline: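 Treatment of HepG2 cells with DMSO-delivered compounds ran 16 hr at 37 C following a 5-hr pre-incubation of 2,000 cells/well. CellTiter-Fluor fluorescence, read after 1 hr, served as the viability measure in a qHTS format.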

[13] = target: Nuclear receptor subfamily 1 group I member 2 (Homo sapiens) (UniProt O75469); assay: Human pregnane X receptor (PXR) small molecule agonists, qHTS assay (AID 1346982); note: nearly all actives have a fitted effect of over 35% in size; note: potency is the fitted concentration of half-maximal effect
Chain of Nuclear receptor subfamily 1 group I member 2 (Homo sapiens) (O75469 whole entry, looked up): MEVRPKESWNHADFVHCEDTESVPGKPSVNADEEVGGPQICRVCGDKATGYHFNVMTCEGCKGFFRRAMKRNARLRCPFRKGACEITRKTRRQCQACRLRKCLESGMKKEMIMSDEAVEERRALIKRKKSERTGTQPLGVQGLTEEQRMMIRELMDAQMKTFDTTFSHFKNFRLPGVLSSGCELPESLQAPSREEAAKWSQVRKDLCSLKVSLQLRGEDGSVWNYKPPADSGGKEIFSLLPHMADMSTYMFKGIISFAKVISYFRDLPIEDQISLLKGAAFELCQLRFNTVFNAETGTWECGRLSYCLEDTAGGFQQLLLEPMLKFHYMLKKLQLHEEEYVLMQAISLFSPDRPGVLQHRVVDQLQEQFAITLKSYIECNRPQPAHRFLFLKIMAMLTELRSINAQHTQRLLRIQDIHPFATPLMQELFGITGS
Outline: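 Stable HepG2 line reporting PXR-mediated CYP3A4 expression via luciferase. Treatment: 24 hr with compounds in DMSO at 37 C. Detection: ONE-Glo luminescence.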

[14] = qHTS assay to identify small molecule antagonists of the TGF-beta/Smad signaling pathway - cell viability counter screen (AID 1346824); note: nearly all actives have a fitted effect of over 50% in size
Outline: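 SBE-bla HEK 293T cells, incubated overnight, then compound plus 0.25 ng/mL TGF-beta1 (stock added) for 5 hr at 37 C. Viability was read in the same wells by CellTiter-Glo luminescence after 30 min at room temperature.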

[15] = qHTS assay to identify small molecule agonists of the TGF-beta/Smad signaling pathway - cell viability counter screen (AID 1346829); note: nearly all actives have a fitted effect of over 45% in size; note: potency is the fitted concentration of half-maximal effect
Outline: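 HEK 293T SBE-bla line, 5 hr compound exposure at 37 C, multiplexed CellTiter-Glo viability read by luminescence.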

[16] = Human pregnane X receptor (PXR) small molecule agonists, qHTS cell viability counter screen (AID 1346977); note: nearly all actives have a fitted effect of over 50% in size; note: potency is the fitted concentration of half-maximal effect
Outline: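 Tox21 qHTS format; PXR-Luc HepG2, 2,000/well, charcoal-stripped FBS 5%. Cpd exposure 24hr. Read: CellTiter-Fluor fluorescence, multiplexed with luciferase.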

[17] = target: Nuclear receptor subfamily 1 group I member 2 (Rattus norvegicus) (UniProt Q9R1A7); assay: Rat pregnane X receptor (rPXR) activation by small molecules, qHTS assay (AID 1346983); conditions: rPXR luciferase reporter cells, One-Glo luminescence, 24 h; max activation: stronger effect = higher value; note: nearly all actives have a fitted effect of over 20% in size
Chain of Nuclear receptor subfamily 1 group I member 2 (Rattus norvegicus) (Q9R1A7 whole entry, looked up): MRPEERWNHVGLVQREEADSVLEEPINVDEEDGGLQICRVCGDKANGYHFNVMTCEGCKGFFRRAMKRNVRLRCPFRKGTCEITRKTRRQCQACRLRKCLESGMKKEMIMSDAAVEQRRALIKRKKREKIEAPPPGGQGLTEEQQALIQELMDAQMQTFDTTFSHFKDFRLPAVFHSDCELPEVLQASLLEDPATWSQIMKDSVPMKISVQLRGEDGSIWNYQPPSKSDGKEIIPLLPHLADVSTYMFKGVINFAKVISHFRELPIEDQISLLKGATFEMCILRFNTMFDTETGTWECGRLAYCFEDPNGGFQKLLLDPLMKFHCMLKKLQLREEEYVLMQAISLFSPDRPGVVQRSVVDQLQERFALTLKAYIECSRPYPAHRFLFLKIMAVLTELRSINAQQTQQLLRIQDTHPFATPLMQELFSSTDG
Outline: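 Cell-based rPXR activation assay: rPXR cells, 2,000 per well, rested 5hr at 37 C, then exposed to compounds in DMSO for 24 hr at 37 C. Luciferase activity read by One-Glo luminescence after 30 min at room temperature.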

[18] = target: Cytochrome P450 2D6 (Homo sapiens) (UniProt P10635); assay: Cytochrome P450 Family 2 Subfamily D Member 6 (CYP2D6) small molecule antagonists: luciferase reporter qHTS assay (AID 1671196); note: nearly all actives have a fitted effect of over 50% in size; note: potency is the fitted concentration of half-maximal effect
Chain of Cytochrome P450 2D6 (Homo sapiens) (P10635 whole entry, looked up): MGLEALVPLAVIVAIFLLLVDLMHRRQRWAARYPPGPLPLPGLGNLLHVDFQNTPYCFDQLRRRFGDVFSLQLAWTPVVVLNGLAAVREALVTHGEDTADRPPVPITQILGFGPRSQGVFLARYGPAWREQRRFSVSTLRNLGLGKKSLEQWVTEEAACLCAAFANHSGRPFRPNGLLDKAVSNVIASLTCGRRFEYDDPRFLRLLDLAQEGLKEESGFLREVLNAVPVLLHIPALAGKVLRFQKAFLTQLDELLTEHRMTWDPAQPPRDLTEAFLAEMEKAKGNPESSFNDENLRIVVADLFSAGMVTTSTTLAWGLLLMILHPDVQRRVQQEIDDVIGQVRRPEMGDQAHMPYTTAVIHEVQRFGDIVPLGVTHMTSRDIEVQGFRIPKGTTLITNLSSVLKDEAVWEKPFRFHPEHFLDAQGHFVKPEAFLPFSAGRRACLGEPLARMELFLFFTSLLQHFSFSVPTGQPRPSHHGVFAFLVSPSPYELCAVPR
Outline: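 Chemicals tested for interference with CYP2D6 activity; proluciferin substrate, NADPH regeneration, 1 h at room temperature, luminescent detection.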

[19] = target: Nuclear receptor subfamily 1 group I member 2 (Homo sapiens) (UniProt O75469); assay: Human pregnane X receptor (PXR) activation by small molecules, qHTS assay (AID 1346985); note: nearly all actives have a fitted effect of over 40% in size
Outline: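 DPX-2 cells (HepG2 co-transfected with a PXR response element and a CYP3A4-promoter luciferase construct) were seeded at 2,000 per well, rested 5 hr at 37C, then exposed to DMSO-dissolved compounds for 24 hr. Activation was read as luciferase luminescence.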

Oc1ccc(N=Nc2ccccc2)cc1
Potency [1]: 27.7 µM (active)
Potency [2]: inactive
Potency [3]: 19.6 µM (active)
Potency [4]: inactive
Potency [5]: inactive
Potency [6]: inactive
Potency [7]: inactive
Potency [8]: inactive
Potency [9]: inactive
Potency [10]: 61.9 µM (active)
Potency [11]: inactive
Potency [12]: 55.2 µM (active)
Potency [13]: 34.8 µM (active)

Cc1c(C)c2c(c(C)c1O)CCC(C)(COc1ccc(CC3SC(=O)NC3=O)cc1)O2 (centres undefined)
Potency [1]: inactive
Potency [2]: inactive
Potency [3]: 18.8 µM (active)
Potency [14]: inactive
Potency [15]: inactive
Potency [6]: inactive
Potency [7]: inactive
Potency [8]: inactive
Potency [16]: inactive
Potency [9]: inactive
Potency [11]: inactive
Potency [12]: inactive
max activation [17]: -5.73% (inactive)
Potency [18]: inactive

NC(=O)CC[C@@H]1NC(=O)[C@H](Cc2ccccc2)NC(=O)[C@H](Cc2ccc(O)cc2)NC(=O)CCSSC[C@@H](C(=O)N2CCC[C@H]2C(=O)N[C@@H](CCCN=C(N)N)C(=O)NCC(N)=O)NC(=O)[C@H](CC(N)=O)NC1=O
Potency [1]: inactive
Potency [2]: inactive
Potency [3]: inactive
Potency [5]: inactive
Potency [14]: inactive
Potency [15]: inactive
Potency [6]: inactive
Potency [16]: inactive
Potency [9]: inactive
Potency [10]: inactive
Potency [11]: inactive
Potency [12]: inactive
Potency [13]: inactive
max activation [17]: -2.21% (inactive)
Potency [19]: inactive
Potency [18]: inactive

C[n+]1cc2c3c(ccc2c2ccc4cc5c(cc4c21)OCO5)OCO3
Potency [1]: 13 µM (active)
activation [2]: -18.8% [at 19 µM] (inactive)
Potency [3]: 2.59 µM (active)
Potency [4]: 3.66 µM (active)
Potency [5]: 3.26 µM (active)
Potency [15]: 6.57 µM (active)
activity, negative = inhibition [7]: 3.07% [at 10.5 µM] (inactive)
Potency [16]: 2.91 µM (active)
Potency [9]: 3.66 µM (active)
Potency [10]: 1.03 µM (active)
Potency [11]: 1.3 µM (active)
Potency [12]: 5.17 µM (active)
activation [13]: -46.6% [at 19 µM] (inactive)
Potency [18]: 6.74 µM (active)

NC(=NCCCCCCN=C(N)/N=C(\N)Nc1ccc(Cl)cc1)/N=C(\N)Nc1ccc(Cl)cc1
Potency [1]: inactive
Potency [2]: inactive
Potency [3]: inactive and 55.5 µM (active)
Potency [4]: inactive
Potency [5]: inactive
Potency [15]: 35.3 µM (active) and 48.7 µM (active) and inactive
Potency [6]: inactive
Potency [9]: inactive
Potency [10]: 24.2 µM (active) [middle of 5 runs]
Potency [13]: 2.41 µM (active) and inactive

CC1=NC(C)OC1C (centres undefined)
Potency [1]: inactive
Potency [2]: inactive
Potency [3]: inactive
Potency [4]: inactive
Potency [5]: inactive
Potency [15]: inactive
Potency [6]: inactive
Potency [7]: inactive
Potency [8]: inactive
Potency [16]: inactive
Potency [9]: inactive
Potency [10]: inactive
Potency [11]: inactive
Potency [12]: inactive
Potency [18]: 71 µM (active)

CCC(Cl)C(Cl)C(Cl)CC(Cl)C(Cl)C(C)Cl (centres undefined)
Potency [1]: inactive
Potency [2]: inactive
Potency [3]: 17.2 µM (active)
Potency [4]: inactive
Potency [15]: inactive
Potency [6]: inactive
Potency [7]: inactive
Potency [8]: inactive
Potency [16]: inactive
Potency [9]: inactive
Potency [11]: inactive
Potency [12]: inactive
Potency [13]: 21.7 µM (active)

CCC1OCC(COc2ccc(Oc3ccccc3)cc2)O1 (centres undefined)
Potency [1]: inactive
Potency [2]: inactive
Potency [3]: 54.5 µM (active)
Potency [14]: inactive
Potency [15]: inactive
Potency [6]: inactive
Potency [7]: inactive
Potency [8]: inactive
Potency [9]: inactive
Potency [10]: inactive
Potency [11]: inactive
Potency [12]: inactive
Potency [13]: 34.4 µM (active)
Potency [18]: inactive
